Only some compounds are listed: those with a hit (about 4.6% of all), similar ones and a draw of the others.
VACV mCherry inh – qHTS for Stage-Specific Inhibitors of Vaccinia Orthopoxvirus: mCherry Reporter Primary qHTS | Vaccinia virus mCherry reporter infection, fluorescence | Potency, µM (doses to about 36.5 µM), without a hit: at the highest dose activity change, negative = inhibition, most hits filed as inhibitors | 310,000 tested, 0.63% active | AID 720579, 2013; calls by dose curve; tested in A549 cells; also: nearly all actives have a fitted effect of over 35% in size
Marburg entry inh – qHTS for inhibitors of binding or entry into cells for Marburg Virus; Marburg virus pseudotyped entry inhibition, cell reporter; Potency, µM (doses to about 37.8 µM), for the others: top-dose activity change, negative = inhibition, most hits filed as inhibitors; 300,000 tested, 1.8% active; calls by dose curve; tested in HEK293 cells
HCV inh – qHTS Assay for Inhibitors of Hepatitis C Virus (HCV). Huh7.5.1 HCVcc-Cre infection, luciferase reporter, 44 h. Potency, µM (titrated, usually from 41.8 µM), for inactives: at the highest dose activity change, negative = inhibition, actives largely listed as inhibitors. 340,000 tested, 3.4% active. AID 651820, 2012; active = well fitted inhibition curve with a large enough effect; inconclusive = small, poorly fitted or top-dose-only effect, or another doubt; inactive = no such curve, though single readings can be large or run the other way
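Infectious HCVcc-Cre (~0.5 moi) was added to cells just after compound, with cells seeded 4 h earlier at 1,000 per well. Luciferase activity after 44 h culture reported infection; substrate was incubated 15 min at room temperature before reading.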
Lassa entry inh – qHTS for Inhibitors of binding or entry into cells for Lassa Virus; 300,000 tested, 1.2% active; Potency, µM (top dose mostly 37.9 µM), inactives show top-dose activity change, negative = inhibition, hits mostly inhibitors; Lassa virus pseudotype entry inhibition, cell reporter; calls by dose curve; tested in HEK293 cells; also: nearly all actives have a fitted effect of over 50% in size
Vaccinia Venus – qHTS for Stage-Specific Inhibitors of Vaccinia Orthopoxvirus: Venus Reporter Primary qHTS. 330,000 tested, 0.46% active. Vaccinia virus Venus reporter expression, fluorescence. Potency, µM (doses to about 36.5 µM), without a hit: at the highest dose activity change, negative = inhibition, most hits filed as inhibitors; calls by dose curve; tested in A549 cells; also: nearly all actives have a fitted effect of over 30% in size
Numbers without * were called inactive; i = inactive; ? = inconclusive; . = no result shown; ! = not active in a repeat; [ ] = dose if it differs, or a comment. % is scaled to controls: 0 for no effect and ±100 for the full control effect; potency is read from the fitted curve at half-maximal effect.

SMILES	VACV mCherry inh	Marburg entry inh	HCV inh	Lassa entry inh	Vaccinia Venus
C=CCC12OC3(OC)CC1[C@H](C)[C@@H](c1ccccc1)C2[C@]3(O)CC=C (some centres not stated)	.	6.4%[14.2 µM]	.	.	.
Cc1ccc(S(=O)(=O)CCC(=O)Nc2nnc(-c3ccc(F)cc3)o2)cc1	?	-2.0%	17.9%	1.3%[46.1 µM]	?
Cn1c2c(c(=O)n(C)c1=O)[C@@](NC(=O)C(C)(C)C)(C(F)(F)F)C(=O)N2	.	-2.8%	.	.	.
COc1ccc(-c2cc3nc4n(c(=O)c3s2)CCCCC4)cc1	-13.6%	?	?	3.7%[46.1 µM]	-3.8%
Cc1c(C(=O)Nc2ccc(F)cc2F)nnn1-c1ccccc1Br	-29.2%	0.1%[46.1 µM]	.	11.9%[46.1 µM]	-29.6%
Cc1cc[n+](C(C)C(=O)c2ccc(-c3ccccc3)cc2)cc1 (configuration not stated)	-29.6%	?	?	10µM*	-17.1%
Cc1ccc(NC(=O)/C(=C/c2cccc([N+](=O)[O-])c2)NC(=O)C2CCCCC2)c(C)c1	?	?	-7.0%	?	-4.9%
CC1=NN(c2nc(N)nc(/C(C#N)=C/c3ccc([N+](=O)[O-])o3)n2)C(C)(C)C1	-2.9%	?	8.91µM*	-0.5%	8.8%
COc1ccc(-c2c(-c3ccc(OCC(=O)NN)cc3O)n[nH]c2C)cc1	?	-17.2%[46.1 µM]	-16.3%	-3.0%	-20.9%
Oc1c(Cl)cc(Cl)cc1/C=C/c1ccc2cccc(O)c2n1	2.51µM*	?	?	?	182.1%
CN(Cc1ccccc1)Cc1nc2c(c(=O)n(C)c(=O)n2C)n1Cc1ccc(Cl)cc1	.	-0.9%	14.1µM*	?	.
CC(=O)c1cccc(NC(=O)CSc2ccc(-c3ccc4c(c3)OCO4)nn2)c1	-11.7%	-0.9%	11.2µM*	15.2%	0.8%
COc1ccc(NC(=O)COc2ccccc2C)cc1S(=O)(=O)N1CCCCC1	-16.8%	?	8.91µM*	?	-23.8%
COc1ccc(OCCOc2ccc(N(C)S(=O)(=O)c3ccccc3)cc2)cc1	.	.	11.2µM*	.	.
CCCC(=O)Nc1nc2c(OC)ccc(OC)c2s1	-0.4%	.	8.91µM*	.	-4.5%
COc1ccccc1NC(=O)Nc1nc(CC(=O)NCc2c(F)cccc2F)cs1	-5.2%	?	?	?	-19.4%
COc1ccc(-c2cn3c(C)c(C(=O)Nc4ccncc4)sc3n2)cc1	-14.8%	.	4.47µM*	.	1.8%
CC(=O)c1ccc(N2CCN(C(=O)c3nn(Cc4ccccc4)c(=O)c4ccccc34)CC2)cc1	-17.1%	?	?	10µM*	-8.2%
CC(C)CCN(C(=S)Nc1cccc(F)c1)C1CCN(C(C)C)CC1	-22.0%	?	11.2µM*	?	-22.1%
COC(=O)c1cc(NC(=O)c2ccc(Cn3cc(Cl)cn3)o2)cc(C(=O)OC)c1	-12.4%	?	?	-3.6%	-1.7%
O=C(Nc1cc2ccccc2oc1=O)c1ccccc1	3.2%	1.26µM*	-21.2%	2.51µM*	-0.2%
COc1ccc(OC)c2c(/C=C/c3c(C)[nH]c4ccccc34)ccnc12	12.6µM*	.	.	.	-21.5%
CC1=CC(C)(C)Nc2ccc(OC(=O)C(Cc3ccccc3)N3C(=O)c4ccccc4C3=O)cc21 (configuration not stated)	.	13.6%[46.1 µM]	18.6%	5.01µM*	-1.4%
COc1cccc(-c2nc(S(=O)(=O)c3ccc(Cl)cc3)c(NCc3ccccc3)o2)c1	-1.0%[7.34 µM]	4.4%[46.1 µM]	.	?	-4.7%[7.34 µM]
CN(Cc1cnn(C)c1)C(=O)c1ccc(OC2CCN(CCc3ccccc3)CC2)cc1	.	.	9.6%	.	.
SMILES	VACV mCherry inh	Marburg entry inh	HCV inh	Lassa entry inh	Vaccinia Venus
COc1ccc(CC(=O)Nc2nc3ccc(F)cc3s2)cc1S(=O)(=O)N1CCOCC1	-14.8%[1.46 µM]	-8.9%	12.6µM*	-11.4%	?
Cc1ccc(C(=O)CSc2nc(C)cc(C)c2C(=O)Nc2cccc(C)c2)cc1	-10.2%	-8.1%[46.1 µM]	.	29.8%[46.1 µM]	-13.9%
Cc1ccc(CNCc2cc3c(C(C)(C)C)nn(-c4ccccc4)c3[nH]c2=O)cc1	-11.4%	?	10µM*	?	-20.5%
Cc1ccc(S(=O)(=O)N[C@H]2COC(=O)[C@@H](C)COC(=O)C/C=C\[C@H]2C)cc1	.	7.3%[14.2 µM]	.	.	.
COc1ccc(NC(=O)c2sc3ncnc(N4CCN(c5ccccn5)CC4)c3c2C)cc1Cl	.	.	6.31µM*	.	.
COc1cc(NCc2ccccc2O)c2ncccc2c1	?	?	-20.7%	?	-9.9%
CC(C)Cn1c(SCC(=O)NC(=O)NC2CCCC2)nc2ccccc21	?	?	11.2µM*	-27.9%	-21.1%
O=C(CCS(=O)(=O)c1ccccc1)Nc1nnc(-c2ccco2)o1	11.2µM*	2.2%[46.1 µM]	13.6%	2.0%[46.1 µM]	?
Cn1c(=O)c2c([nH]c(=O)n2Cc2ccc(Cl)cc2Cl)n(C)c1=O	-2.1%	-2.7%[46.1 µM]	.	-12.5%[46.1 µM]	-3.6%
COc1ccc(N2CCN(C(=O)CCS(=O)(=O)c3cc4c(cc3Cl)NC(=O)CO4)CC2)cc1	-8.7%	.	.	-14.8%[46.1 µM]	-1.7%
CCOC(=O)c1cnc(-n2nc(C)cc2C)nc1Oc1ccc(C(=O)OC)cc1	-13.8%[7.34 µM]	7.3%[46.1 µM]	-14.8%	?	-25.5%[7.34 µM]
CCOC(=O)c1ccc(NC(=O)CCc2nc(-c3ccc(C)cc3)no2)cc1	.	-0.9%	8.91µM*	?	.
Cn1ccsc1=NC(=O)c1ccc(S(C)(=O)=O)c([N+](=O)[O-])c1	i	?	10µM*	?	-12.0%
COC(=O)c1cc2oc3ccccc3c2n1CC(=O)Nc1ccc(C)cc1C	-11.9%	8.3%[46.1 µM]	.	.	-1.7%
Cc1ccccc1NC(=S)N(Cc1ccccn1)Cc1ccccc1Cl	-14.0%	?	-22.0%	?	-7.3%
CC(=O)c1sc(NCc2ccc(C)cc2)nc1C	-14.9%	10µM*	-14.9%	?	-25.8%
NS(=O)(=O)c1ccc(NC(=O)c2csnn2)cc1	-10.9%	3.3%[46.1 µM]	.	?	-17.2%
Cn1c(SCC(=O)Nc2ccc(F)cc2)nc2c(c1=O)SCC2	-18.0%	?	?	?	-10.9%
CCC1CSC(=Nc2ccc(C)cc2)N1C(=O)CN1C(=O)NC2(CCCC2)C1=O (configuration not stated)	?	?	.	10µM*	?
Cc1ccc(S(=O)(=O)N2CCOCC2)cc1C(=O)OC(C)C(=O)c1ccccc1 (configuration not stated)	?	-28.4%[46.1 µM]	3.55µM*	-2.4%	-16.3%
C[C@@H]1C=CCCO[C@]12C(=O)N(Cc1ccc(F)cc1)c1ccccc12	.	-0.1%[14.2 µM]	.	?	.
Cc1cccc(CN2Cc3cccc4c3[C@H](C=CC4)CC2=O)c1	i	.	.	.	-8.9%
Cc1cc2c(cc1C)N(C(=O)CSc1nncn1C)C(C)(C)c1ssc(=S)c1-2	i	?	?	-18.0%	-15.9%

Screening results as filed in PubChem.
